What was measured:
[1] = target: Serine/threonine-protein kinase MARK2 (Homo sapiens) (UniProt Q7KZI7); conditions: at 1 µM
[2] = target: PAS domain-containing serine/threonine-protein kinase (Homo sapiens) (UniProt Q96RG2); conditions: at 0.1 µM
[3] = target: PAS domain-containing serine/threonine-protein kinase (Homo sapiens) (UniProt Q96RG2); conditions: at 1 µM
[4] = target: Phosphorylase b kinase gamma catalytic chain, skeletal muscle/heart isoform (Homo sapiens) (UniProt Q16816); conditions: at 0.1 µM
Chain of Phosphorylase b kinase gamma catalytic chain, skeletal muscle/heart isoform (Homo sapiens) (Q16816 whole entry, looked up, canonical isoform): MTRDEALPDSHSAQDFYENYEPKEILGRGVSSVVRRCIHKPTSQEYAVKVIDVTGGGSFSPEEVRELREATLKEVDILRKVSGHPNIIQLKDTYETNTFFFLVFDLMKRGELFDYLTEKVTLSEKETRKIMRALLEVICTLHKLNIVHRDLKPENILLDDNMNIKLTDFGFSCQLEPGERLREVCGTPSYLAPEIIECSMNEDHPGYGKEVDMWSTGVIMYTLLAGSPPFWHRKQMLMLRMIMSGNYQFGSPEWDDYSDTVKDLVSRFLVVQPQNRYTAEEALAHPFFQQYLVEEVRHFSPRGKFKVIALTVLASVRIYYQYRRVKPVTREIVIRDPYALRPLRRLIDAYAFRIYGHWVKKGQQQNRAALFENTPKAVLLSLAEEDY

[5] = target: Phosphorylase b kinase gamma catalytic chain, skeletal muscle/heart isoform (Homo sapiens) (UniProt Q16816); conditions: at 1 µM
[6] = target: T1, Phosphorylase b kinase gamma catalytic chain, liver/testis isoform (Homo sapiens) (UniProt P15735); conditions: at 0.1 µM
T1 sequence (whole entry): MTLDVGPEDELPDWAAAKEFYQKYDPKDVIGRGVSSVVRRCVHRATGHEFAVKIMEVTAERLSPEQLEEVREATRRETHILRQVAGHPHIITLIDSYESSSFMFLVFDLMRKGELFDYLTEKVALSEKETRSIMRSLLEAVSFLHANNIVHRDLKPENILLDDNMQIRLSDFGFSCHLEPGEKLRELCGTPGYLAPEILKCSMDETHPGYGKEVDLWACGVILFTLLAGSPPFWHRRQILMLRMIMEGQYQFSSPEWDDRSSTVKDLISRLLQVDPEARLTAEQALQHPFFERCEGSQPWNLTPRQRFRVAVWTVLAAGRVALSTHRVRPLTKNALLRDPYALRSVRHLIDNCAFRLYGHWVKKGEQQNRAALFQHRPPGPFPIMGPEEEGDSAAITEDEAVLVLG

[7] = target: T1, Phosphorylase b kinase gamma catalytic chain, liver/testis isoform (Homo sapiens); conditions: at 1 µM
[8] = target: Serine/threonine-protein kinase pim-1 (Homo sapiens) (UniProt P11309); conditions: at 0.1 µM
[9] = target: Serine/threonine-protein kinase pim-1 (Homo sapiens) (UniProt P11309); conditions: at 1 µM
[10] = target: Serine/threonine-protein kinase pim-2 (Homo sapiens) (UniProt Q9P1W9); conditions: at 0.1 µM
Chain of Serine/threonine-protein kinase pim-2 (Homo sapiens) (Q9P1W9 whole entry, looked up): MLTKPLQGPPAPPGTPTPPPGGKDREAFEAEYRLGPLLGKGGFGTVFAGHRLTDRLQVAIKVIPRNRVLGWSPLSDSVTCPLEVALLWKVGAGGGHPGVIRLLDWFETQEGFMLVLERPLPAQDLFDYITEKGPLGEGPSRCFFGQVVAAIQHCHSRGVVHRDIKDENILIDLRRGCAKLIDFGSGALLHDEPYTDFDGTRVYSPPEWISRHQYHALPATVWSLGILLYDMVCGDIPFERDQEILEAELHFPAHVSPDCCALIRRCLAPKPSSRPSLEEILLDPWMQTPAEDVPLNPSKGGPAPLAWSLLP

[11] = target: Serine/threonine-protein kinase pim-2 (Homo sapiens) (UniProt Q9P1W9); conditions: at 1 µM
[12] = target: Serine/threonine-protein kinase pim-3 (Homo sapiens) (UniProt Q86V86); conditions: at 0.1 µM
[13] = target: Serine/threonine-protein kinase pim-3 (Homo sapiens) (UniProt Q86V86); conditions: at 1 µM
[14] = target: T2, MAP kinase-activated protein kinase 5 (Homo sapiens) (UniProt Q8IW41); conditions: at 0.1 µM
T2 sequence (whole entry): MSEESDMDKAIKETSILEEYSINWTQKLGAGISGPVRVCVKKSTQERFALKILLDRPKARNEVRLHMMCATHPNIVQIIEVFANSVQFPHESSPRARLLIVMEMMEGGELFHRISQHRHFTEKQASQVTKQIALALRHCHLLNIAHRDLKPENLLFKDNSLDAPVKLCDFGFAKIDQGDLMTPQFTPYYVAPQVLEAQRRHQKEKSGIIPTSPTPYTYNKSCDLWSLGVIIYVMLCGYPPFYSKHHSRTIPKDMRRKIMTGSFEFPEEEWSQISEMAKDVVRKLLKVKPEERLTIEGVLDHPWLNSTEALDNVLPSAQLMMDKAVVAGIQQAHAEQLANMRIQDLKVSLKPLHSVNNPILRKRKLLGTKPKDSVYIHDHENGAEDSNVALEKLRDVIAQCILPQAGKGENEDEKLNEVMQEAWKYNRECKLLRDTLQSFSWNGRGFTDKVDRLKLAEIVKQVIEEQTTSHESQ

[15] = target: T2, MAP kinase-activated protein kinase 5 (Homo sapiens); conditions: at 1 µM
[16] = target: Serine/threonine-protein kinase SIK1 (Homo sapiens) (UniProt P57059); conditions: at 0.1 µM
Chain of Serine/threonine-protein kinase SIK1 (Homo sapiens) (P57059 whole entry): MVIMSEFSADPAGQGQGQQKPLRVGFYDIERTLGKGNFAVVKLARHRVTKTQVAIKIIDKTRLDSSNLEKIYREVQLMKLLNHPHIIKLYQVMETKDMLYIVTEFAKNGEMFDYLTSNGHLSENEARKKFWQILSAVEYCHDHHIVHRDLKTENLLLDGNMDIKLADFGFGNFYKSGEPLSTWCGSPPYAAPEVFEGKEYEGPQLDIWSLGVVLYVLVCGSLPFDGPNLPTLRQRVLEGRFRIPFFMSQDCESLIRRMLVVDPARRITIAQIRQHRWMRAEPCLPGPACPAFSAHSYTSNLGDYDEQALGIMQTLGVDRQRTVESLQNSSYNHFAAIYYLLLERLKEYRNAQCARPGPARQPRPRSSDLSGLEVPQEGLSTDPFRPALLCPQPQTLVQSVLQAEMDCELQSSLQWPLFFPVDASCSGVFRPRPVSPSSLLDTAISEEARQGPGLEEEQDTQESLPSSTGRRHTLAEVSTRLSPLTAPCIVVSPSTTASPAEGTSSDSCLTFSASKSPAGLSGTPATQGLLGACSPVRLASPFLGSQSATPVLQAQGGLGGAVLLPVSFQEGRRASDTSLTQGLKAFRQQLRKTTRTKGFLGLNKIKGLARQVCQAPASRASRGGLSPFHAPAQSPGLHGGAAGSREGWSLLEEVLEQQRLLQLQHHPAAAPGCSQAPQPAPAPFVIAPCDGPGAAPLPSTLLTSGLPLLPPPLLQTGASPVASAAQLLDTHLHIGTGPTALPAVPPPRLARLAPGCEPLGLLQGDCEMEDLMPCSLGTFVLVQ

[17] = target: Serine/threonine-protein kinase SIK1 (Homo sapiens) (UniProt P57059); conditions: at 1 µM
[18] = target: Serine/threonine-protein kinase SIK2 (Homo sapiens) (UniProt Q9H0K1); conditions: at 0.1 µM
Chain of Serine/threonine-protein kinase SIK2 (Homo sapiens) (Q9H0K1 whole entry, looked up): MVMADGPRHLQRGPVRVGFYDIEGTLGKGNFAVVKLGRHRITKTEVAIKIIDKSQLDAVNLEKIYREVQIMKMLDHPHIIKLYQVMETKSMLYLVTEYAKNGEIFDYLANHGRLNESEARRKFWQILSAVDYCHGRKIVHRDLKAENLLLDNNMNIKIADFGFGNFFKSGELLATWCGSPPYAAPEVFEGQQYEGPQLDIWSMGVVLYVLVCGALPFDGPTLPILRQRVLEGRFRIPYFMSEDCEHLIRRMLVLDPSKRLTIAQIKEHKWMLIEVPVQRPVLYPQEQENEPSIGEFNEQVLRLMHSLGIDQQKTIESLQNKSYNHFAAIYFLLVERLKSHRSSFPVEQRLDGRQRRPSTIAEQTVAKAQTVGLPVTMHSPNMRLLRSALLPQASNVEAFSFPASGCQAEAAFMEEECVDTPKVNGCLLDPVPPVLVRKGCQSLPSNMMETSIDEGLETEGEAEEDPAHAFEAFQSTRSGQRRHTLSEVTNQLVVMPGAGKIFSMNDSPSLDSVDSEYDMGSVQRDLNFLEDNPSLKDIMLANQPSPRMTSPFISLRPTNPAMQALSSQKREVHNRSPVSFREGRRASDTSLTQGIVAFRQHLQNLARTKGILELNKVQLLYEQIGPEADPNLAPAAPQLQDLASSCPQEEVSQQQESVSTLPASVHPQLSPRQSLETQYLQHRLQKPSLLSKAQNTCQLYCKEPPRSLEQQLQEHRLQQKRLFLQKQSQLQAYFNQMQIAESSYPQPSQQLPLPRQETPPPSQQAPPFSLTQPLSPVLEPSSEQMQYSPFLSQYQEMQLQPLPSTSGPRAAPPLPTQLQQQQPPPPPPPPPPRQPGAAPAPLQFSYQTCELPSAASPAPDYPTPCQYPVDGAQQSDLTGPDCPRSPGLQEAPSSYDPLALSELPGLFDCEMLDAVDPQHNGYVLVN

[19] = target: Serine/threonine-protein kinase SIK2 (Homo sapiens) (UniProt Q9H0K1); conditions: at 1 µM
[20] = target: T3, Serine/threonine-protein kinase TBK1 (Homo sapiens) (UniProt Q9UHD2); conditions: at 0.1 µM;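 further: values are the mean TBK1 inhibition, taken from the GSK PKIS screening data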
T3 sequence (whole entry): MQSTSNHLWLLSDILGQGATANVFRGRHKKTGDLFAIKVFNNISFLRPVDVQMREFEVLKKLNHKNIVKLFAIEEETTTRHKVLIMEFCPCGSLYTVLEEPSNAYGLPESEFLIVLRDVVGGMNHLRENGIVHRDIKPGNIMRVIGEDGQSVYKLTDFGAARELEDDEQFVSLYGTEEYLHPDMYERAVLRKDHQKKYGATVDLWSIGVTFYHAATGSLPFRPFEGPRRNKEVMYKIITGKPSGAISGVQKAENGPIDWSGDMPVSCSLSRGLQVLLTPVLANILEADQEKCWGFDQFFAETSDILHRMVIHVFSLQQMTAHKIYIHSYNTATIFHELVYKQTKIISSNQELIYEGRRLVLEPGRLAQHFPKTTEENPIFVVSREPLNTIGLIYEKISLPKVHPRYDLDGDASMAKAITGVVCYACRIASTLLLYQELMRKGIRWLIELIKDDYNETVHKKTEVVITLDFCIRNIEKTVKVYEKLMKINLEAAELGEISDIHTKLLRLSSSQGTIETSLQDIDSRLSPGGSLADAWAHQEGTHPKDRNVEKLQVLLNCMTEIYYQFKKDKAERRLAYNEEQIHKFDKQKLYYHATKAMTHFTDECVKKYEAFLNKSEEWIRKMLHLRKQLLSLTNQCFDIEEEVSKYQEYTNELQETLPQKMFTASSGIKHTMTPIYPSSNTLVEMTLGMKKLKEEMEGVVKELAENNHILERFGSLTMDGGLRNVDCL

Chain of PAS domain-containing serine/threonine-protein kinase (Homo sapiens) (Q96RG2 whole entry, the tested form may be a part, canonical isoform): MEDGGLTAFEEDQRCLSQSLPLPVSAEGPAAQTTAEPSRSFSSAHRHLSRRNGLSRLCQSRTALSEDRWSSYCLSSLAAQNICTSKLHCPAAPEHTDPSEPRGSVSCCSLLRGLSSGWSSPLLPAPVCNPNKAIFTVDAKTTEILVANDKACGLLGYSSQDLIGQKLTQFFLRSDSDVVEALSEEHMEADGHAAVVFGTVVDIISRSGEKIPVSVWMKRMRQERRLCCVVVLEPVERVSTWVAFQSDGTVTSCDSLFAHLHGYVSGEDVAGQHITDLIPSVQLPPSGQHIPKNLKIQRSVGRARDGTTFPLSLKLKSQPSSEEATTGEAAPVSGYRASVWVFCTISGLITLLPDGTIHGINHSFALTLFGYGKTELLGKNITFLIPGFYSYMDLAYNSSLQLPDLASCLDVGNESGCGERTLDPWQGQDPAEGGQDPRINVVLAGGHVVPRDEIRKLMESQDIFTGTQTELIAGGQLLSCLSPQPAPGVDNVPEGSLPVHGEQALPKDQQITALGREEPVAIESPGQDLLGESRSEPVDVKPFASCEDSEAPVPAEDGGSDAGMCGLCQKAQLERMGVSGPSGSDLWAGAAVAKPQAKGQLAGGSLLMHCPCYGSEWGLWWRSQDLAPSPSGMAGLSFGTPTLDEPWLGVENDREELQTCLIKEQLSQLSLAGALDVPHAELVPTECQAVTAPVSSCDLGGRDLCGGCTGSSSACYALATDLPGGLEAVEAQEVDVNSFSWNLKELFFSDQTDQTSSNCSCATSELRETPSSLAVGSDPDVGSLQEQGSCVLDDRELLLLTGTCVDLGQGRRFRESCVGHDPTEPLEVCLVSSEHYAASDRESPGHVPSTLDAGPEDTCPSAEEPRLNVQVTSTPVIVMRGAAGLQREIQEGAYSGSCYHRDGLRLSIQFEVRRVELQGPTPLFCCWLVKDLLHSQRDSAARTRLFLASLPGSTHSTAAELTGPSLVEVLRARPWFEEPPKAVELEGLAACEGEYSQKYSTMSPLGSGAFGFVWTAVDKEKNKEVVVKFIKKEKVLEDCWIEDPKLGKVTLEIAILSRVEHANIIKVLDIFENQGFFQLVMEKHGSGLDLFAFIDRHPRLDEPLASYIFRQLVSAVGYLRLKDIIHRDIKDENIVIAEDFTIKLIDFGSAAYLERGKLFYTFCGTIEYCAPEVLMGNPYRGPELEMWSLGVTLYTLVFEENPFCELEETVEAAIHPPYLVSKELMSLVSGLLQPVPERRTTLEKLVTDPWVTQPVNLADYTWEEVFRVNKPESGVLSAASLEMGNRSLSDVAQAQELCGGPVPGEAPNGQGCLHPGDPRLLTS
Chain of Serine/threonine-protein kinase MARK2 (Homo sapiens) (Q7KZI7 whole entry, the tested form may be a part): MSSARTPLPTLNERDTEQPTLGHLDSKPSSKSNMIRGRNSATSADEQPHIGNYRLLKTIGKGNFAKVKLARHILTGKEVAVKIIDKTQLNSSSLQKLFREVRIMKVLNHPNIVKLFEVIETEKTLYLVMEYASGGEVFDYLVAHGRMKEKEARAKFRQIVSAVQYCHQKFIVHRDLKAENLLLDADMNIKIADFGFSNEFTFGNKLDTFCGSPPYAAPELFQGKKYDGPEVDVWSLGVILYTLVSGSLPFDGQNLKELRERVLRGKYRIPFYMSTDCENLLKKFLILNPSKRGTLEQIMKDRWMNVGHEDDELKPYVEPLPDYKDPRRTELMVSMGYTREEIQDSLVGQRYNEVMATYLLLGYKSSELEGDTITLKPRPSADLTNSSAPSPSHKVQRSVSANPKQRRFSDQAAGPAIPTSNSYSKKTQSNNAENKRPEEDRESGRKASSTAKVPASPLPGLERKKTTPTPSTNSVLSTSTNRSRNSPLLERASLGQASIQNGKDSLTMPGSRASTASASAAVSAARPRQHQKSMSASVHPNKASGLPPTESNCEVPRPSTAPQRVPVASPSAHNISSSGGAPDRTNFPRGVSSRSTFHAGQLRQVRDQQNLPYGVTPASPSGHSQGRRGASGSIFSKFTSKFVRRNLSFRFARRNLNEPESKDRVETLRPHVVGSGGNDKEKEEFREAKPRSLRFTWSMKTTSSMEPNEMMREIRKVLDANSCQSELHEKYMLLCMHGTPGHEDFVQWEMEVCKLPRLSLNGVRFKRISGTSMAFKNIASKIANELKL

SMILES	inhibition [1] [%]	inhibition [2] [%]	inhibition [3] [%]	inhibition [4] [%]	inhibition [5] [%]	inhibition [6] [%]	inhibition [7] [%]	inhibition [8] [%]	inhibition [9] [%]	inhibition [10] [%]	inhibition [11] [%]	inhibition [12] [%]	inhibition [13] [%]	inhibition [14] [%]	inhibition [15] [%]	inhibition [16] [%]	inhibition [17] [%]	inhibition [18] [%]	inhibition [19] [%]	inhibition [20] [%]
NC(=O)c1sc(-n2cnc3ccccc32)cc1OCc1ccccc1Br	6.32	-0.54	-0.07	2.76	6.49	4.32	5.93	0.2	3.08	-0.36	0.78	-1.03	3.81	1.15	0.91	4.47	13.6	3.55	9.83	0.38
Cc1ccc2c(c1)/C(=N/Nc1ccc(S(N)(=O)=O)cc1)C(=O)N2	4.44	0.38	0.32	1.32	11	1.11	0.07	0.77	0.99	0.28	1.85	-0.58	-0.92	0.02	-2.03	1.14	1.4	-5.87	10.4	-2.1
COc1cccc(-n2ncc3c(N/N=C/c4ccc(S(C)(=O)=O)cc4)ncnc32)c1	3.41	-0.17	0.02	2.42	2.63	1.57	2.21	-0.52	1.73	-3.69	-2.5	0.09	2.23	0.26	0.26	4.24	26	19.1	29.9	8.06
COc1cc2ncn(-c3cc(OCc4ccccc4S(C)(=O)=O)c(C#N)s3)c2cc1OC	70.7	0.91	0.31	45.2	76.5	4.94	10.9	0.71	0.97	0.9	1.39	-0.4	-0.82	0.7	-0.19	16.1	61	21.9	69.4	64.9
COc1cc(/C=N/Nc2ncnc3c2cnn3C(C)C)ccc1O	1.32	-0.76	-1.33	2.28	5.02	-0.14	1.57	0.52	2.04	0.9	4.35	1.2	7.74	0.1	0.02	2.84	14.5	2.78	23.1	2.37
Cc1ccc2c(-c3ccnc(Nc4cccc(C(F)(F)F)c4)n3)c(-c3ccccc3)nn2n1	4.11	-0.16	-0.17	2.62	7.08	4.1	4.82	1.05	1.72	-0.26	-0.7	0.5	1.85	1.8	1.94	6.3	15.8	1.03	9.81	3.23
CN(C)C(=O)O[C@H]1CN[C@H](C#Cc2cc3ncnc(Nc4ccc(OCc5cccc(F)c5)c(Cl)c4)c3s2)C1	1.09	0.16	-0.64	2.62	2.71	2.94	-0.02	-0.09	0.1	0.57	0.45	-0.1	-1.11	0.7	-0.94	4.32	5.89	11.5	12.2	-0.37
O=C1Nc2ccccc2/C1=C/Nc1ccc2[nH]c(=O)[nH]c2c1	13.4	12.4	64.1	10.5	42.6	7.44	21.4	-0.21	2.44	0.27	-0.46	-0.36	5.21	1.86	5	3.92	14.9	9.13	17.6	8.2
CC(C)c1ccc(Nc2nccc(-c3cnn4ncccc34)n2)cc1	1.01	-0.78	-0.93	2.33	7.97	4.16	3.83	-0.71	2.45	-0.13	1.73	0.51	6.16	0.53	1.09	4.79	8.55	2.73	11.3	1.14
CCn1c(-c2nonc2N)nc2c(C#CC(C)(C)O)nc(OCCNC)cc21	10.6	-1.05	0.6	1.42	4.25	3.52	4.33	1.82	4.29	-0.54	1.04	0.16	3.51	1.21	1.03	6.97	10.6	3.14	9.54	3.53
COc1cc2ncnc(Nc3ccc(C)c(O)c3)c2cc1OC	0.64	-0.16	0.97	6.64	23.5	5.48	7.74	1.41	1.44	1.6	2.78	2.48	4.22	3.96	2.36	5.14	33.2	7.06	18.9	1.88
